Assay outcomes from PubChem.
sEH inh: soluble epoxide hydrolase (human) inhibition; P34913; recombinant human sEH enzymatic activity assay; inhibition, % at 2 µM; 91,000 tested, 0.34% active; AID 707; in the data active = inhibition above about 80%
CYP2C9 activ: activators of human CYP2C9; recombinant CYP2C9, luciferin-H conversion, luminescence; active compounds read high; factor 1 = untreated enzyme, 0 = blocked; activation factor at 5 µM; 96,000 tested, 1.4% active; AID 1024;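 active = activation factor of 2 or more for CYP2C9 at a 5 µM dose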;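 also: 0 = sulfaphenazole-blocked wells and 1 = vehicle-only wells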
Target sequence (P11712 whole entry, looked up): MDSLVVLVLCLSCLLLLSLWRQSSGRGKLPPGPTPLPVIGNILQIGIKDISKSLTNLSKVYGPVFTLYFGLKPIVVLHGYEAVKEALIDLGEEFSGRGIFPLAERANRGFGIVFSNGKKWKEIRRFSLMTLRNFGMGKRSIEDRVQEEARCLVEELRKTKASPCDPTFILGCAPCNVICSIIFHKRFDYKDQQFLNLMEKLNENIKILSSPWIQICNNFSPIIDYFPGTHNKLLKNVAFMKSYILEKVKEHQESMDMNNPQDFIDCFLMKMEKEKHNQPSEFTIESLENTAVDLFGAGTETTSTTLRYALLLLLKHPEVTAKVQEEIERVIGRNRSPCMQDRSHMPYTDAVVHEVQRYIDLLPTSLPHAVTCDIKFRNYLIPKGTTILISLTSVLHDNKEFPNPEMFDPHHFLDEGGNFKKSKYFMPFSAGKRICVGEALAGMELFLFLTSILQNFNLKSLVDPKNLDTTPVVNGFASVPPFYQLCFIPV
sEH act: activators of human soluble epoxide hydrolase; P34913; purified human sEH enzymatic activity, activator screen; activation, % at 2 µM; 91,000 tested, 0.04% active; in the data active = activation above about 37%
CYP2C9 inh: human CYP2C9 inhibition; AID 777; P11712; 96,000 tested, 20% active; CYP2C9 Supersomes, luciferin-H conversion, luminescence; inhibition, % at 5 µM;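 active = blocking of liver enzyme CYP2C9 beyond about 50% at 5 µM, limit read from the data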
CYP2C19 activ: increases human CYP2C19 enzyme activity | P33261 | activation factor at 5 µM | 96,000 tested, under 10 active | recombinant CYP2C19, luciferin-H EGE luminescence; active compounds read high; 0 = fully inhibited enzyme, 1 = untreated enzyme;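 active = activation factor of at least 2 at 5 µM in the primary screen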;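 also: 0 = wells with 2.5 mM tranylcypromine and 1 = vehicle-only wells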
CYP2C19 inh: blocks human cytochrome P450 2C19. P33261. CYP2C19 Supersomes, luciferin-H EGE luminescence, 30 min. inhibition, % at 5 µM. 96,000 tested, 21% active. AID 778;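 active = CYP2C19 inhibition above a set limit at 5 µM in the primary screen, cut at about 50% in these data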;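 also: plate controls were negative control wells for no effect and 2.5 mM tranylcypromine positive control for full effect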
Numbers without * were called inactive; · = not tested or not shown. Shown are actives, neighbours in structure and some others; about 27% of the full set was active somewhere.

SMILES | sEH inh | CYP2C9 activ | sEH act | CYP2C9 inh | CYP2C19 activ | CYP2C19 inh
CC(=O)c1c(C(C)=O)c(C)n(NC(=O)c2cccnc2)c1C | 7 | 0.9 | -8 | 7 | 1 | -3
O=C(OCCN1C(=O)c2ccccc2C1=O)c1cccs1 | 11 | 0.7 | -11 | 28 | 0.5 | 46
O=S(=O)(N/N=C\c1ccc2c(c1)OCO2)c1ccc(Cl)cc1 | 2 | 0.1 | 0 | 86* | 0.6 | 36
O=C1C(Nc2ccccc2)=C(N2CCCCC2)C(=O)c2ccccc21 | 9 | 0.5 | -10 | 50 | 0.3 | 68*
Cc1cc(C)c(C#N)c(SCc2ccccc2)n1 | 7 | · | -8 | · | · | ·
Cc1ccc(CN(C(=O)c2ccco2)C(C(=O)NC2CCCC2)c2ccc(N3CCOCC3)cc2)cc1 (stereo unspecified) | 0 | · | 4 | · | · | ·
CCCOc1ccc(N2C(=O)C3ON(c4ccccc4)C(c4ccc(O)c(OC)c4)C3C2=O)cc1 (stereo unspecified) | 1 | 0.5 | 0 | 46 | 0.7 | 33
CCOC(=O)c1cccc(NC(=O)CN(c2ccc(OC)cc2)S(=O)(=O)c2c(C)noc2C)c1 | · | 0.1 | · | 94* | 0.2 | 77*
O=CNCCCc1nc2ccccc2n1Cc1cccc2ccccc12 | -1 | 0.1 | 2 | 91* | 0 | 97*
Cc1ccc(N(CC(=O)N/N=C/c2cccs2)S(C)(=O)=O)cc1Cl | 26 | 0.3 | -25 | 69* | 0.5 | 47
O=C(NC1(C(F)(F)F)NC(=O)N(Cc2cccnc2)C1=O)c1ccc(F)cc1 (stereo unspecified) | 6 | 0.7 | -7 | 31 | 0.7 | 34
COc1ccc(-c2ccc(C#N)c(SCC(=O)OCc3ccccc3)n2)cc1OC | -2 | 0.1 | -1 | 92* | 0.8 | 22
O=C(CSc1nc(-c2ccco2)cc(C(F)(F)F)n1)N1CCN(Cc2ccccc2)CC1 | -8 | 0.3 | 6 | 68* | 0.2 | 83*
O=C1CCCC2=C1C(c1ccccc1)CC(=O)N2c1ccccc1 (stereo unspecified) | -11 | 0.9 | 9 | 6 | 0.2 | 78*
O=C(NNC(=O)c1cccnc1)Nc1cccc2ccccc12 | 5 | 1 | -5 | 3 | 0.9 | 11
CNC(=O)NC(=O)CSc1nc2cc(C(=O)OC)ccc2c(=O)n1-c1ccccc1 | 7 | 0.8 | -7 | 15 | 1 | -1
CN(CC(=O)N1CCCC1)S(=O)(=O)c1cc(Cl)ccc1Cl | -8 | 2.4* | 12 | -141 | 0.8 | 19
Cc1ccc(N2C(=O)CC(n3ccnc3)C2=O)cc1C (stereo unspecified) | -10 | 0.9 | 11 | 5 | 0.4 | 58*
O=C(Nc1ccc2c(c1)CCC2)c1cc(S(=O)(=O)N2CCN(c3ccccc3)CC2)ccc1Cl | 10 | 0.4 | -8 | 56* | 0.8 | 24
Cc1ccccc1NC(=O)c1sc2nc3c(c(-c4ccco4)c2c1N)CCCC3 | -14 | 0.4 | 16 | 64* | 0.5 | 46
COC(=O)c1ccc(CSc2nc3ccccc3s2)o1 | 3 | 0.6 | -3 | 42 | 0.1 | 95*
O=C(c1cc(Br)c(Br)s1)N1CCN(C/C=C/c2ccccc2)CC1 | 11 | 0.8 | -14 | 17 | 0.7 | 27
COc1ccc(OC)c(C(=O)COC(=O)c2ccc(C)o2)c1 | · | 1.9 | · | -87 | 0.1 | 93*
O=S(=O)(c1ccccc1)c1nc(-c2cccs2)oc1NCCCn1ccnc1 | -6 | 0.1 | 8 | 92* | 0 | 98*
O=C(O)CCS(=O)(=O)c1nc(-c2cccs2)cc(C(F)(F)F)n1 | -9 | 1 | 7 | 1 | 0.9 | 7
SMILES | sEH inh | CYP2C9 activ | sEH act | CYP2C9 inh | CYP2C19 activ | CYP2C19 inh
N#Cc1c2n(c(=O)[nH]c1=O)CCCCC2 | 6 | · | -10 | · | · | ·
Cc1nn(Cc2c(F)c(F)c(F)c(F)c2F)c(C)c1NC(=O)c1cccc(COc2ccc(Cl)cc2)c1 | 4 | 0.9 | -4 | 13 | 0.9 | 10
CC(NC(=O)c1cccc(Cn2cc([N+](=O)[O-])cn2)c1)c1ccc(C(C)(C)C)cc1 (stereo unspecified) | 9 | 0.2 | -7 | 81* | 0.4 | 61*
COc1cc2c(cc1OC)-c1cc(NC3CCCCCCC3)nc(=O)n1CC2 | 3 | 0.5 | -3 | 51* | 0.6 | 38
Cn1c(N)c(C(=O)c2ccccc2)c(=O)n(C)c1=O | -23 | 0.9 | 25 | 7 | 0.9 | 7
O=C1/C(=C\c2ccc3ccccc3c2)CCCc2ccccc21 | 1 | · | -4 | · | · | ·
Cc1ccc(NC(=O)NC2CCCCC2)cc1Cl | 95* | 1.1 | -95 | -10 | 1 | -2
Cc1ccc2nc3sc(C(=O)NCc4ccco4)c(N)c3cc2c1 | 7 | · | -1 | · | · | ·
O=C1C(c2ccc(F)cc2)N(Cc2ccc3c(c2)OCO3)C(=O)CN1C1CCCC1 (stereo unspecified) | -2 | 0.8 | 1 | 24 | 0.9 | 13
Cc1c(-n2c(SCC(=O)O)nnc2-c2ccccc2Cl)c(=O)n(-c2ccccc2)n1C | 4 | · | -6 | · | · | ·
COc1ccc(CNC(=O)[C@H](C)NC(=O)C2CCN(S(=O)(=O)c3ccc(C)cc3)CC2)cc1 | 9 | 0.7 | -8 | 27 | 0.9 | 7
CCN1CCN(c2cc(C(C)(C)C)nc3c(-c4ccccc4)c(C)nn23)CC1 | 0 | 0.8 | -1 | 18 | 0.9 | 10
O=C(Nc1ccccc1N1CCCC1)c1ccc2c(c1)OCO2 | -14 | 0.5 | 13 | 53* | 0.3 | 71*
O=C(Nc1ccccc1)c1ccc(F)c(S(=O)(=O)N2CCOCC2)c1 | · | 0.4 | · | 56* | 0.4 | 57*
CC(C)NS(=O)(=O)c1ccc(N2C(=O)c3ccccc3C2=O)cc1 | 9 | 0.9 | -7 | 13 | 0.9 | 10
COCCn1ccc(O)c(Cc2ccc(Cl)cc2)c1=O | 3 | 0.8 | -1 | 15 | 0.7 | 30
CN1/C(=C\C(=O)C(F)F)C(C)(C)c2ccccc21 | 0 | 0.5 | -1 | 53* | 0.7 | 34
COc1ccc(NC(=O)c2ccc(-n3cccn3)nc2)c(OC)c1 | 3 | 1 | -4 | 2 | 1 | 1
Cc1ccc(C2CC2C(=O)NNC(=S)Nc2ccc(Cl)cc2)cc1 (stereo unspecified) | 12 | · | -7 | · | · | ·
COc1ccc(CNC(=O)C2CCCN2S(=O)(=O)c2ccccc2)cc1 (stereo unspecified) | -4 | 0.7 | 1 | 34 | 0.2 | 77*
COc1ccc(N(Cc2cc3ccccc3[nH]c2=O)C(=O)C2CCCO2)cc1 (stereo unspecified) | · | 0.9 | · | 10 | 0.9 | 10
O=C(N/N=C/c1ccc(O)cc1)c1csc2ccccc12 | 84* | 3* | -84 | -199 | 0.8 | 19
O=C(Nc1ccn(Cc2c(F)c(F)cc(F)c2F)n1)c1cccc(Cn2cc([N+](=O)[O-])cn2)c1 | 42 | 0.2 | -41 | 82* | 0.3 | 73*
CC(=O)N(Cc1c(C)nn(-c2ccccc2)c1Cl)c1ccc(Cl)cc1 | 9 | 0.5 | -7 | 49 | 0.1 | 90*
O=C(CNC(=O)Cc1ccccc1)NCC(=O)OCc1ccccc1 | 4 | 1.1 | -4 | -13 | 1 | -2
